Where “and” joins values, the source holds several entries; their conditions need not be identical. Equal values may be shown once. Records with an inconclusive call do not appear. Where a call stands in place of a potency, no number is given. Where a structure was tested more than once in an assay, its records may differ in their call. Calls of active or inactive are those of the source. Calls come from the whole dose curve; as a rule, active = well fitted inhibition curve with a large enough effect in the repeat runs; inconclusive = weak or mixed curves; inactive = no such curve, though single readings can be large or run the other way.
The compounds below were run against Estrogen receptor (Homo sapiens) (UniProt P03372) (assay: qHTS assay to identify small molecule antagonists of the estrogen receptor alpha (ER-alpha) signaling pathway using the BG1 cell line in the presence of 0.1 nM 17-beta-estradiol (AID 1259244; note: nearly all actives have a fitted effect of over 50% in size)). Conditions: VM7Luc4E2 (BG1) ERE-luciferase, antagonist mode, 0.1 nM E2, 22 h; series mostly up to 92.4 µM.
Estrogen receptor (Homo sapiens), sequence (P03372 whole entry, looked up): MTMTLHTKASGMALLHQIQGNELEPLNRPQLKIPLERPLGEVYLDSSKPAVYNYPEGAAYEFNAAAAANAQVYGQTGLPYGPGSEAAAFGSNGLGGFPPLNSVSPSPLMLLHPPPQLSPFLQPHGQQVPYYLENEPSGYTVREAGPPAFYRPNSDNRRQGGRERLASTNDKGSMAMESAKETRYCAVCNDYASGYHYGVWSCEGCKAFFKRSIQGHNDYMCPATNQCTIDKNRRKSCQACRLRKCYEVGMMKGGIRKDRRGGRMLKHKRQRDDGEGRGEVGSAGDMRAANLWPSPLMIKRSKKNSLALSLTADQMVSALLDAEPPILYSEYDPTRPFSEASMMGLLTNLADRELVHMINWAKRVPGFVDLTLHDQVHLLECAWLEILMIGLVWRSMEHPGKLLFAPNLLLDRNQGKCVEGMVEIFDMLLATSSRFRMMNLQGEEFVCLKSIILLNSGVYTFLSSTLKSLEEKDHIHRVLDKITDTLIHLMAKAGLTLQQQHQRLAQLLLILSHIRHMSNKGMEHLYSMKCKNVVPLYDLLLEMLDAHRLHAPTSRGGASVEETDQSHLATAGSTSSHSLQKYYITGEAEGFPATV
Description: National Center for Advancing Translational Sciences [NCATS]
NIH Chemical Genomics Center [NCGC]
U.S. Environmental Protection Agency [EPA]
National Institutes of Environmental Health Sciences [NIEHS]
National Toxicology Program [NTP]
U.S. Food and Drug Administration [FDA]
Estrogen receptor (ER), a member of the nuclear hormone receptor plays an important role in development, metabolic homeostasis and reproduction. Two subtypes of ER, ER-alpha and ER-beta, have similar expression patterns with some uniqueness in both types. Endocrine disrupting chemicals (EDCs) and their interactions with steroid hormone receptors like ER causes disruption of normal endocrine function. Therefore, it is important to understand the effect of environmental chemicals in ER signaling pathway. For identifying ER antagonists, VM7Luc4E2 cell line was used to screen against Tox21 compound libraries.
VM7Luc4E2 cell line (provided by Denison MS, University of California) endogenously express full-length ER-alpha and is stably transfected with a plasmid containing four estrogen responsive elements (ERE) upstream of a luciferase reporter gene. The current screening for identification of ER-alpha inhibitors against Tox21 compound libraries used lower concentration (0.1 nM) of 17beta-Estradiol as a stimulator.
Tox21 Assay Protocol Summary:
VM7Luc4E2 cells were cultured in phenol red free assay medium containing 10% charcoal stripped FBS for 5 days prior to the assay. The cells were dispensed at 4,000 cells/well in 4 uL of assay medium into white wall/solid-bottom 1536-well plates (Corning Life Sciences, Corning, NY) using a Multidrop Combi (ThermoFisher Scientific, Waltham, MA) dispenser. After the assay plates were incubated at 37C and 5% CO2 for 24 hr, 23 nL of compounds dissolved in DMSO, positive controls or DMSO only was transferred to the assay plates by a Pintool station (Kalypsys, San Diego, CA). The transfer of compounds was followed by the addition of 1 uL of 0.1 nM (final concentration) agonist (17beta-Estradiol)/assay medium using a Flying Reagent Dispenser (FRD, Aurora Discovery, San Diego, CA). The plates were incubated at 37C and 5% CO2 for 22 hr. For luciferase reporter gene assay, 4 uL of ONE-Glo reagent (Promega Corporation, Madison, WI) was added to each well using the FRD and after 30 min incubation at room temperature luminescence intensity was measured using ViewLux plate reader (PerkinElmer, Shelton, CT).
`COc1cc(-c2nc(NC(=O)c3cc4cc(C)cc(C)c4n3CC(=O)O)sc2CCC2CCCCC2)c(OC)cc1Cl` was tested, and the Potency was “inactive”.
For `Oc1ccc(Cl)cc1Sc1cc(Cl)ccc1O`, the Potency was 30.6 µM (active) and 29.8 µM (active).
`O=c1[nH]cnc2nc[nH]c12` was tested, and the Potency was “inactive”.
`Oc1cc2ccccc2c2ccccc12` was tested, and the Potency was 15.4 µM (active).
With `CC1(C)CCC(C)(C)c2cc(C(=O)Nc3ccc(C(=O)O)cc3)ccc21` the Potency was “inactive”.
`CN1CCN(CCC(=O)N2c3ccccc3Sc3ccc(C(F)(F)F)cc32)CC1` was tested, and the Potency was “inactive”.
In the case of `CC(C)(C)C(=O)OCOC(=O)C1N2C(=O)CC2S(=O)(=O)C1(C)C` (stereo not given), the Potency is reported as “inactive”.
`O=C1C=CC(=O)N1` was tested, and the Potency was 55.9 µM (active).
For `Cc1cc(CCN2CCN(c3nsc4ccccc34)CC2)cc2c1NC(=O)CC2(C)C`, the Potency was 13.7 µM (active).
`O=c1cccccc1O` was tested, and the Potency was “inactive”.
In the case of `CN(C)[C@@H]1C(=O)C(C(N)=O)=C(O)[C@@]2(O)C(=O)C3=C(O)c4c(O)cccc4C[C@H]3C[C@@H]12`, the Potency is reported as “inactive”.
`CCCC(=O)OC[C@@H](OC(=O)CCC)[C@@H](OC(=O)CCC)[C@H](Cn1c2nc(=O)[nH]c(=O)c-2nc2cc(C)c(C)cc21)OC(=O)CCC` was tested, and the Potency was 26.6 µM (active).
`O=C(Oc1ccccc1)c1ccccc1C(=O)Oc1ccccc1` was tested, and the Potency was “inactive”.
In the case of `COCCCC/C(=N\OCCN)c1ccc(C(F)(F)F)cc1`, the Potency is reported as “inactive”.
With `O=C1c2c(O)ccc(Nc3ccc(CCO)cc3)c2C(=O)c2c([N+](=O)[O-])ccc(O)c21` the Potency was “inactive”.
For `C[C@H](CCC(=O)O)[C@H]1CC[C@H]2[C@@H]3CC[C@@H]4C[C@H](O)CC[C@]4(C)[C@H]3CC[C@]12C`, the Potency was “inactive”.
In the case of `Cc1ccc(O)c2ncccc12`, the Potency is reported as 11.9 µM (active).
With `CCOC(=O)O[C@H](C)OC(=O)c1ccc2c(c1)cc(C(=O)NC1CCN(C(C)C)CC1)n2Cc1cc(-c2ccc(Cl)s2)on1` the Potency was 64.1 µM (active).
`Nc1nc2ccccc2n1Cc1ccc(F)cc1` was tested, and the Potency was 10.6 µM (active).
In the case of `O=Cc1cc(O)ccc1Br`, the Potency is reported as “inactive”.
`CCCCCCCCOC(=O)c1ccc(O)cc1` was tested, and the Potency was “inactive”.
In the case of `CNC(=O)c1ccccc1`, the Potency is reported as “inactive”.
`CCCCCCCCCCCCCC[P+](CCCC)(CCCC)CCCC` (tested in a mixture with another compound) was tested, and the Potency was 1.73 µM (active).
With `Clc1ccc2nsnc2c1NC1=NCCN1` the Potency was “inactive”.
`CCCCCCCCCCCC(=O)NCCCN(C)C` was tested, and the Potency was “inactive”.
With `O=c1[nH]sc2cc(Cl)ccc12` the Potency was “inactive”.
`CN(C)c1ccc(C2(c3ccc(N(C)C)cc3)OC(=O)c3cc(N(C)C)ccc32)cc1` was tested, and the Potency was “inactive”.
With `CCCCCCCCCCCCCCCC[N+](C)(C)CCN(Cc1ccc(OC)cc1)c1ncccn1` the Potency was “inactive”.
With `O=C1CCCCCN1SSN1CCCCCC1=O` the Potency was “inactive”.
`CCCCCOC(=O)CCCC` was tested, and the Potency was “inactive”.
With `COC(=O)C1=C(C)NC(C)=C(C(=O)OCC(C)C)C1c1ccccc1[N+](=O)[O-]` (stereo not given) the Potency was 48.6 µM (active) and inactive.
`Fc1ccc(C(c2ccc(F)cc2)N2CCN(C/C=C/c3ccccc3)CC2)cc1` was tested, and the Potency was “inactive”.
`CC[C@@]1(O)C(=O)OCc2c1cc1n(c2=O)Cc2c-1nc1ccccc1c2/C=N/OC(C)(C)C` was tested, and the Potency was 0.188 µM (active).
For `C=CC(=O)OCC(CO)(COCC(COC(=O)C=C)(COC(=O)C=C)COC(=O)C=C)COC(=O)C=C`, the Potency was 17 µM (active).
`CC(C)n1nc(-c2cc3cc(O)ccc3[nH]2)c2c(N)ncnc21` was tested, and the Potency was 0.376 µM (active).
For `CC(=O)SC[C@@H](Cc1ccccc1)C(=O)NCC(=O)OCc1ccccc1`, the Potency was “inactive”.
`CSc1ccc(C(=O)c2[nH]c(=O)[nH]c2C)cc1` was tested, and the Potency was “inactive”.
In the case of `CC(C)(C)NC(=O)[C@@H]1C[C@@H]2CCCC[C@@H]2CN1C[C@@H](O)[C@H](Cc1ccccc1)NC(=O)[C@H](CC(N)=O)NC(=O)c1ccc2ccccc2n1`, the Potency is reported as 61.9 µM (active).
With `NNc1nc(-c2ccccc2)cs1` the Potency was “inactive”.
`CCC(N)(CO)CO` was tested, and the Potency was “inactive”.
Potency is the fitted concentration of half-maximal effect.
